In the library only some 3.9% were active in any assay of this set; here they are far more common.
HSF1 inhib: HSF1 inhibition; AID 2098; activity change, negative = inhibition, % at 7.5 µM (by protocol); 300,000 tested, 0.77% active; NIH3T3-HGL HSE-luciferase, MG132-induced, luminescence 8 h; active compounds read low;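 active = more than half of replicate wells show activity change below -50%, luminescence cut by over half; inconclusive = some wells, but at most half, below -50%; inactive = no replicate well below -50%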;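 note: luciferase reports HSF-1 transcriptional activity via heat shock element; 0% = median of DMSO wells and -100% = zero luminescence signal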
HSF1 activator: increases HSF-1 driven luciferase reporter signal. NIH3T3-HGL HSF-1 luciferase reporter, MG132, 8 h; 100% = twice DMSO control signal. activation, % at 9 µM. 300,000 tested, 1.7% active. AID 504408;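 active = mean replicate activation of at least 50% with a set share of replicates each reaching 50%; inconclusive = only one of those two conditions met; inactive = mean below 50% and too few replicates reaching it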;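 note: 0% = median of the neutral control wells and 100% = twice that signal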
MITF act: MITF TRPM1 promoter activation in melanoma cells. SK-MEL-5 TRPM1-promoter luciferase, 24 h; % of positive control, neutral wells = 0. activation, % at 12.5 µM. 300,000 tested, 0.75% active. AID 588334;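 active = mean activation of at least 80% with every replicate also reaching 80%; inconclusive = mean reaches 80% but some replicate falls short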;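 note: 0% = neutral control wells and 100% = parthenolide positive control wells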
Wnt bcat act: activates Wnt/beta-catenin signaling in a reporter cell assay; activator, plate reader; activation, % at 9.35 µM; 300,000 tested, 1.2% active; AID 743398; in the data active = activation above about 30%, passing the limit was not always enough; inconclusive = no clear call, values can overlap the other calls;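 note: 0% = neutral control wells and 100% = positive control wells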
esBAF inh: SWI/SNF esBAF complex inhibition; mouse ES cells, Bmi1-luciferase knock-in reporter, 24 h; 100% = twice the neutral-well signal; reporter increase, % at 12.5 µM; 350,000 tested, 2% active; AID 602393; in the data active = activation above about 40%; inconclusive = no clear call, values can overlap the other calls;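 note: 0% = median of the plate's neutral control wells and 100% = double that signal; a rise in the Bmi1 reporter signal indicates esBAF inhibition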
The depositor's hits bear a star; ? = inconclusive; / = no result shown.

SMILES	HSF1 inhib	HSF1 activator	MITF act	Wnt bcat act	esBAF inh
C[C@H](CO)N1C[C@H](C)[C@H](CN(C)C)Oc2cc(-c3ccc(F)cc3)ccc2S1(=O)=O	/	/	/	/	-1
Nc1c(Br)cc2oc(-c3ccccc3)nc2c1Br	5	-10	36	/	58*
COc1ccc(C(CC(=O)c2ccc(C)cc2)Nc2ccc([N+](=O)[O-])cc2)cc1 (stereo unspecified)	4	37	12	8	/
COc1ccccc1N=Nc1ccc(O)c2ncccc12	-78*	-79	1	16	64*
O=C(O)c1cc(/C=C/c2ccc(N3CCOCC3)c([N+](=O)[O-])c2)nc2ccccc12	-7	-8	-1	34*	/
O=C(OCCOc1ccccc1)c1cccc(S(=O)(=O)N2CCOCC2)c1	/	/	/	-1	-2
O=C(CN1CCN(c2ccc(O)cc2)CC1)Nc1cc(S(=O)(=O)N2CCCC2)ccc1Cl	-56*	-66	-6	-1	/
C[C@@H]1CN([C@@H](C)CO)C(=O)c2cc(NS(=O)(=O)c3cn(C)cn3)ccc2O[C@@H]1CN(C)Cc1ccc2c(c1)OCO2	/	/	/	/	-1
Cc1ccccc1NC(=O)/C(C#N)=C/c1ccc[nH]1	11	19	10	9	24
Cc1nn(-c2ccccc2)c(Cl)c1CN(C(=O)CCl)c1ccc(Cl)cc1	-86*	-85	-90	/	/
Cc1cc(/C=C(\C#N)C(=O)Nc2ccccc2)c(C)n1-c1ccc(C(=O)O)cc1	-2	-9	-1	-2	2
NC(=O)CC(NC(=O)c1ccc(Br)cc1)c1ccc(N2CCCCCC2)c([N+](=O)[O-])c1 (stereo unspecified)	46	74*	26	-6	-17
O=C1c2ccccc2/C(=C\c2ccc3[nH]ccc3c2)N1c1ccccc1	/	/	26	26	45*
CCC(Sc1nc2n[nH]c(C)c2c(=N)n1-c1ccc(C)c(Cl)c1)C(=O)N1CCOCC1 (stereo unspecified)	17	56*	12	3	3
COc1cc(OC)cc(C(=O)NCCn2ccc3ccccc32)c1	2	0	/	-3	13
CCn1cc(C(=O)NN)c(=O)c2cc(F)c(NC3CCCCC3)cc21	19	66*	/	0	-8
c1csc(-c2csc(-c3cccs3)n2)c1	8	34	/	26	53*
CCCc1cn(CC[C@H]2CC[C@H](NC(=O)C3CCCCC3)[C@H](CO)O2)nn1	/	/	/	/	0
O=C(NC1CCCCC1)N[C@@H]1CC[C@H](CCNS(=O)(=O)c2ccccc2)O[C@@H]1CO	/	/	/	/	6
C=CCn1c(-c2ccccc2OC)n[nH]c1=S	-5	-7	-19	0	/
O=C(CSc1nnc(-c2ccccc2)n1-c1ccccc1)c1cccs1	0	20	5	-4	-2
O=C(NC1CCCC1)c1cc(-c2ccc(F)cc2)on1	32	43	62	-2	30
c1ccc(CSc2ccc(-c3ccco3)nn2)cc1	11	9	44	52*	/
COc1cccc(S(=O)(=O)Nc2ccc3c(c2)[C@@H]2C[C@@H](CC(=O)NCc4cccc(F)c4)O[C@@H](CO)[C@@H]2O3)c1	/	/	/	/	4
O=C(Nc1nc(-c2cccs2)cs1)c1ccc(S(=O)(=O)N2CCCCC2)cc1	-61*	-70	-11	-2	3
SMILES	HSF1 inhib	HSF1 activator	MITF act	Wnt bcat act	esBAF inh
Cc1ccc(-c2nc3ncccn3c2Nc2ccccc2C)o1	19	57*	1	3	/
CCCN(C)C[C@H]1OCCCC[C@@H](C)Oc2ccc(NS(=O)(=O)c3ccc(OC)cc3)cc2C(=O)N([C@@H](C)CO)C[C@H]1C	/	/	/	/	-2
CC(C)NC(=O)N(C)C[C@@H]1Oc2ccc(NS(=O)(=O)c3ccc(F)cc3)cc2CC(=O)N([C@H](C)CO)C[C@H]1C	/	/	/	/	1
Clc1cccc(/C=N/Nc2nc(Cl)nc3ccccc23)c1	7	37	/	10	52*
COC(=O)CCc1sc(Nc2ccccc2)nc1-c1ccc(OC)cc1	13	6	61	42*	/
N#C[C@@H]1N[C@@H](CO)[C@@H]1c1ccc(-c2cccc(F)c2)cc1	/	/	/	/	-1
C[C@@H]1CCCCO[C@H](CN(C)Cc2ccc(Cl)c(Cl)c2)[C@@H](C)CN([C@H](C)CO)C(=O)c2cc(NS(=O)(=O)c3ccccc3)ccc2O1	/	/	/	/	-2
COc1ccccc1C1=NOC(CN2C(=O)c3ccccc3S2(=O)=O)C1 (stereo unspecified)	38	48	104*	37*	/
C[C@H]1CN([C@@H](C)CO)C(=O)c2cccc(NC(=O)Nc3ccc(F)cc3)c2O[C@H]1CN(C)S(=O)(=O)c1ccc(F)cc1	/	/	/	/	-2
CCCCC(=O)NC(=S)Nc1cccc(C(=O)O)c1	0	13	-1	0	44*
O=C(Nc1cccc(F)c1)Nc1cccc(Cl)c1	0	30	60	24	55*
CC(C)[C@H](NC(=O)[C@@H]1Cc2ccccc2CN1)C(=O)Nc1ccc2c(c1)OCCO2	-31	-47	-6	-1	-2
C[C@@H](NC(=O)C[C@H]1CC[C@H](NC(=O)Nc2ccc3c(c2)OCO3)[C@@H](CO)O1)c1ccccc1	/	/	/	/	-1
O=C(C[C@H]1CC[C@H]2[C@@H](COC[C@@H](O)CN2S(=O)(=O)c2cccc(F)c2)O1)Nc1ccccc1	/	/	/	/	3
O=C(Nc1ccccc1Br)c1cc(=O)c2ccccc2o1	4	23	152*	0	49*
C[C@H]1CN([C@@H](C)CO)C(=O)c2cc(NC(=O)Nc3ccc(F)cc3)ccc2O[C@H]1CN(C)Cc1ccc(-c2ccccc2)cc1	/	/	/	/	-2
Cc1noc(C)c1NC(=O)Nc1ccc2c(c1)C(=O)N([C@@H](C)CO)C[C@H](C)[C@@H](CN(C)Cc1ccncc1)OCCCC[C@H](C)O2	/	/	/	/	-3
COCC(C)NC(=O)c1noc2c1CCc1cc(OC)ccc1-2 (stereo unspecified)	49	71*	28	/	/
CC(=O)N/N=c1\sc2ccccc2n1C	6	8	-18	0	3
OC1(c2cccc(C(F)(F)F)c2)CCN(c2ccc(-c3ccccc3)nn2)CC1	/	/	67	-2	67*
CCC(=O)N1[C@H](CN(C(C)C)S(C)(=O)=O)[C@@H](c2ccccc2)[C@@H]1CO	/	/	/	/	3
CC(C)OC(=O)c1ccc(NC(=O)c2ccccc2)cc1	15	39	60	/	/
COc1ccc(N=N/C(=C\O)C(=O)c2cccs2)cc1	54	67*	-6	2	18
Fc1ccc(Cn2ccc(-c3cnc(-c4ccccc4)s3)n2)cc1	39	62*	39	/	/
Cc1cc(NC(=O)CSc2nc(CCC3CCCC3)nc3ccccc23)no1	21	59*	/	-4	2
SMILES	HSF1 inhib	HSF1 activator	MITF act	Wnt bcat act	esBAF inh
C[C@@H]1CCCCO[C@@H](CN(C)C(=O)Nc2cccc3ccccc23)[C@@H](C)CN([C@H](C)CO)C(=O)c2cc(NC(=O)Nc3ccc(F)cc3)ccc2O1	/	/	/	/	-2
CCCNC(=O)N[C@H]1CC[C@@H](CC(=O)NC2CCC2)O[C@H]1CO	/	/	/	/	-1
S=C(NCCSCc1ccc(Cl)cc1Cl)Nc1ccccc1	35	52*	-4	/	-2
OCCN(Cc1ccccc1)Cc1cccc(Cl)c1Cl	-80*	-82	15	/	/
COc1cc(/C=N/NC(=O)c2cc(C)oc2C)ccc1O	-61*	-70	-17	1	-2
CC(=O)c1ccc(C(=O)NC2CCCN(Cc3ccccc3F)C2)s1 (stereo unspecified)	-3	2	-10	1	-1
CCOC(=O)c1c(NC(=S)NCc2ccccc2)sc2c1CCN(C(=O)OCC)C2	36	72*	/	1	-4

High-throughput results: PubChem BioAssay, Broad Institute
